HT1080 IDH1KD tx = toxicity to HT-1080 IDH1 knockdown cells (counter line); HT-1080 IDH1 knockdown viability, ATP luminescence, 48 h; Potency, µM (titrated, usually from 46.1 µM), inactives show top-dose activity, negative = toxicity, usual class: cytotoxic; 360,000 tested, 2% active; AID 686971;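 note: 0% = DMSO wells and -100% = cell-free medium wells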
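Viability of IDH1-knockdown HT-1080 fibrosarcoma cells was assessed by CellTiter-Glo after 48 h at 37 °C with titrated compound; concentration-effect curves were classified by fit quality and response size.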
HT1080-NT tox = kills 2HG-producing HT-1080-NT fibrosarcoma cells. HT-1080-NT fibrosarcoma viability, CellTiter-Glo ATP luminescence, 48 h. Potency, µM (titrated, usually from 46.1 µM), for the others: at the top dose activity, negative = less viability, hits mostly cytotoxic. 360,000 tested, 1.6% active;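 note: NT is the 2HG producing partner of a matched IDH1 knockdown line; 0% = DMSO-treated cells and -100% = media-only wells without cells; nearly all actives have a fitted effect of over 55% in size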
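Viability of the 2HG-overproducing fibrosarcoma line after 48 hours of compound exposure at 37 degrees C was determined by luminescence with CellTiter-Glo, and concentration-effect curves were then fitted and categorized.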
DT40 TDP1 no CPT = qHTS for Inhibitors of human tyrosyl-DNA phosphodiesterase 1 (TDP1): qHTS in cells in absence of CPT; DT40 Tdp1-/- hTDP1 cells, no CPT, ATP luminescence, 48 h; Potency, µM (highest dose often 46.2 µM), for inactives: at the highest dose activity change, negative = growth inhibition, hits mostly inhibitors; 420,000 tested, 15% active; note: % is set by controls: 0 for no effect and ±100 for the full control effect; nearly all actives have a fitted effect of over 55% in size
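Chicken DT40 Tdp1-/- cells stably complemented with human TDP1 were seeded at 400 cells/well with DMSO in place of 20 nM camptothecin. After compound pinning, cells grew at least 48 hr at 37 °C; viability read by CellTiter-Glo luminescence.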
TGFb SMAD3 inh = blocks TGF-b signaling. HepG2 CAGA-GFP TGF-b/SMAD3 reporter, GFP fluorescence, 18 h; TGF-beta stimulated, 500 pg/mL final. Potency, µM (doses to about 46.1 µM), inactives show at the top dose activity, negative = inhibition, most hits filed as inhibitors. 410,000 tested, 1.2% active. AID 588855; note: % is set by controls: 0 for no effect and ±100 for the full control effect; nearly all actives have a fitted effect of over 65% in size
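Read-out: total well GFP (ex488/em500-530) summed from mean per-cell fluorescence. Cells: HEPG2 CAGA-GFP, 1% FBS DMEM, 18 h at 37 degrees C with 500 pg/mL final TGF-beta. Unstimulated wells served as the full-inhibition control; stimulated DMSO wells = 0%.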
TDP1 cell CPT = growth inhibition of DT40 Tdp1-/-;hTDP1 cells with camptothecin (screen for TDP1 inhibitors) | chicken DT40 Tdp1-/-;hTDP1 cells + 20 nM CPT, ATP luminescence, 48 h | Potency, µM (doses to about 46.2 µM), for the others: at the highest dose activity change, negative = growth inhibition, most hits filed as inhibitors | 420,000 tested, 12% active | AID 686979; note: % is set by controls: 0 for no effect and ±100 for the full control effect; nearly all actives have a fitted effect of over 55% in size
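Chicken DT40 Tdp1-/- cells stably complemented with human TDP1 were seeded at 400 cells/well in medium containing 20 nM camptothecin, exposed to pin-transferred compounds, and grown at 37 °C for at least 48 hr. Viability was read as ATP luminescence.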
HepG2 viability = counter-screen for TGF-b inhibitors: cytotoxicity in HepG2 cells; AID 588856; Potency, µM (series often up to 46.1 µM), inactives show at the highest dose activity change, negative = cytotoxicity, actives largely listed as cytotoxic; HepG2 CAGA-GFP viability, ATP luminescence, 18 h; 410,000 tested, 0.76% active
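CellTiter-Glo luminescence gave cytotoxicity after 18 hours at 37 degrees C. The cells were HepG2 CAGA-GFP in 1% FBS DMEM, stimulated with 500 pg/mL TGF-beta after compound addition. %Activity was normalised to no-cell wells (complete cell-killing) and DMSO (no toxicity), and curves were fitted and classified.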
Starred values were filed as active, the others as inactive; ? = inconclusive; . = not tested or not shown; [ ] = remark or other dose. Only some compounds are listed: those with a hit (about 17% of all), similar ones and a draw of the others. Calls come from the whole dose curve; as a rule, active = well fitted curve in the direction sought with a large enough effect; inconclusive = small, poorly fitted or top-dose-only effect, or another doubt; inactive = no such curve, though single readings can be large; an effect the other way counts as inactive or inconclusive. Potency is the fitted concentration of half-maximal effect.

SMILES	HT1080 IDH1KD tx	HT1080-NT tox	DT40 TDP1 no CPT	TGFb SMAD3 inh	TDP1 cell CPT	HepG2 viability
CCN1C(=O)[C@H]2[C@@H](c3ccc(OC)cc3)N[C@]3(CCCN(CC4CCCCC4)C3=O)[C@H]2C1=O	-8%	5%	-11%	-12%	18%	20%
COc1ccccc1OC(=O)CCN1c2ccccc2Sc2ccccc21	6%	2%	-18%	0%	0%	3%
Cc1ccc2nc(Nc3ccccc3)c(/C=N/O)c(=O)n2c1	-5%	-11%	6.5µM*	-3%	2.6µM*	6%
O=C(NCc1cccnc1)c1cc(C2CCCCN2C(=O)OCc2ccccc2)on1 (centres undefined)	-3%	?	?	12%	?	-7%
COCc1c(C(=O)N2CC3CCC2C3)cnn1-c1nccc(-c2ccccc2OC)n1 (centres undefined)	.	.	-18%	.	4%[9.04 µM]	.
Cc1ccc([C@H]2N[C@]3(CCCN(Cc4ccc(Br)cc4)C3=O)[C@H]3C(=O)N(C)C(=O)[C@@H]23)cc1	4%	-12%	13µM*	1%	3%	-12%
COc1ccc(CNC(=O)CCC(=O)N2CCN(S(=O)(=O)c3ccc(Cl)cc3)CC2)cc1	12%	-3%	-15%	-18%	-20%	12%
COCCCNS(=O)(=O)c1cc2c3c(c1)C(C)C(=O)N3CCC2 (centres undefined)	0%	6%	-23%	13%	-4%	10%
CCOC(=O)c1ccc(CN(Cc2ccc(F)cc2)S(=O)(=O)c2cc(C(=O)Nc3cccc(C(F)(F)F)c3)ccc2F)cc1	.	.	23µM*	-17%	13µM*	-14%
CC(NS(=O)(=O)c1cc2c3c(c1)CCN3C(=O)CC2)c1ccccc1 (centres undefined)	1%	4%	1%	-4%	-7%	-3%
Cc1c(C(=O)NCc2ccc(C(C)C)cc2)sc(=O)n1Cc1cccc(F)c1	?	-18%	?	?	?	-64%
COCCCN1C(=O)C(CC(=O)NCc2cccs2)CC(C(=O)N(C(C)C)C(C)C)=C1C (centres undefined)	15%	25%	-11%	2%	1%	-5%
Cc1ccc(S(=O)(=O)N2CCCCC2)cc1NC(=O)c1ccc2ccccc2n1	14%	11%	-18%	-5%	1%	-7%
CN(C)S(=O)(=O)n1cc(/C=C(\NC(=O)c2ccccc2)C(=O)NCCCn2ccnc2)c2ccccc21	-3%	-6%	-27%	-23%	-21%	3%
CCOC(=O)[C@]12CCC=C1N(Cc1ccc3c(c1)OCO3)C(=O)[C@H](CC(=O)NCc1ccc(C)o1)C2	-20%	-17%	23µM*	.	?	.
O=C(NCCN1CCC(n2c(=O)[nH]c3ccccc32)CC1)N1c2ccccc2Sc2ccccc21	-14%	-12%	16µM*	.	?	.
Cc1ccc(OCCSCc2nnc(NC(=O)Nc3cccc(Cl)c3)s2)cc1	?	?	4.6µM*	?	4.6µM*	-11%
COc1ccc(-c2noc(-c3ccccc3C(=O)NCc3ccco3)n2)cc1OC	4%	-4%	15µM*	-8%	?	-1%
Cc1ccc(C(=O)N(Cc2cc3cc4c(cc3nc2N2CCOCC2)CCC4)CC2CCCO2)s1 (centres undefined)	.	.	-22%	.	11%[9.04 µM]	.
COc1cc(C2=NOC(C(=O)Nc3ccc(C(C)=O)cc3)C2)cc(OC)c1OC (centres undefined)	5%	-15%[9.24 µM]	-5%	-2%	-21%	-2%
CCCN1C(=O)/C(=C/c2ccc(C)s2)NC1=S	-11%	-15%	-7%	-10%	26µM*	-13%
CCCCSc1nc(C)cc(SCC(=O)N/N=C/c2ccccc2)n1	-15%	-3%	?	-28%	?	-39%
